The structures appear in SMILES notation. Several values for one entry are separate records, joined by “and”; a condition that tells them apart may be missing. Equal entries are not always repeated. Records with an inconclusive call do not appear. Where a structure was tested more than once in an assay, its records may differ in their call. Activity calls are given as the source filed them. Calls come from the whole dose curve; as a rule, active = well fitted curve in the direction sought with a large enough effect in the repeat runs; inconclusive = weak or mixed curves; inactive = no such curve, though single readings can be large; an effect the other way counts as inactive or inconclusive.

Assay [1] in a line: qHTS RealTime-Glo MT Cell Viability Assay in HEK293 cells - 40 hour (AID 1224874). Note: nearly all actives have a fitted effect of over 50% in size. Particulars: RealTime-Glo luminescence; max response: stronger effect = lower value. A digest of the protocol: (§1)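 HEK293 cells mixed with RealTime-Glo reagents (NanoLuc plus cell-permeant prosubstrate) at 600 cells/well, preincubated 5 h at 37 C/5% CO2, then given 23 nL compound in DMSO. Nonlytic luminescence from viable cells was read at 0, 8, 16, 24, 32 and 40 h.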

Assay [2] is described as follows: A CellTox Green Cytotoxicity Assay to monitor cytotoxicity in HEK293 cells - 24 hour (AID 1224875). Note: series mostly up to about 77 µM; nearly all actives have a fitted effect of over 45% in size. A digest of the protocol:
(§2)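 HEK293 cells premixed with CellTox Green dye were seeded at 600 cells/well and left 5 h at 37 C/5% CO2 before pin transfer of 23 nL compound in DMSO. Fluorescence from dye bound to dead-cell DNA was read during 40 h treatment.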

A short description of assay [3]: A CellTox Green Cytotoxicity Assay to monitor cytotoxicity in HepG2 cells - 16 hour (AID 1224876). Note: nearly all actives have a fitted effect of over 45% in size. The method, boiled down: (§3)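 HepG2 cells were seeded together with the CellTox Green dye at 600 cells/well, left 5 h at 37 C/5% CO2, then given compounds in DMSO. Fluorescence from dye bound to dead-cell DNA was read repeatedly over 40 h of treatment at 37 C.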
Assay [4] in a line: qHTS RealTime-Glo MT Cell Viability Assay in HepG2 cells - 32 hour (AID 1224877). Note: nearly all actives have a fitted effect of over 55% in size. The method, boiled down:
(§4)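 Compound treatment began 5 h after plating HepG2 cells (600/well) with NanoLuc luciferase and prosubstrate. Plates stayed at 37 C for 40 h; luminescence was captured at six time points, 0 h through 40 h.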
A general note: Quantitative high-throughput screening tests each substance at several concentrations.

Assay [5] can be described thus: A CellTox Green Cytotoxicity Assay to monitor cytotoxicity in HepG2 cells - 24 hour (AID 1224878). Note: nearly all actives have a fitted effect of over 45% in size. The method, boiled down: as §3
Assay [6] in a line: A CellTox Green Cytotoxicity Assay to monitor cytotoxicity in HepG2 cells - 40 hour (AID 1224879). Note: nearly all actives have a fitted effect of over 40% in size. Note: potency is the fitted concentration of half-maximal effect. A digest of the protocol:
as §3

The nature of assay [7]: qHTS RealTime-Glo MT Cell Viability Assay in HEK293 cells - 0 hour (AID 1224880). Note: top concentration of the series differs between compounds; nearly all actives have a fitted effect of over 45% in size. The method, boiled down:
as §1

Assay [8] in a line: A CellTox Green Cytotoxicity Assay to monitor cytotoxicity in HEK293 cells - 32 hour (AID 1224881). Note: nearly all actives have a fitted effect of over 40% in size. The method, boiled down:
as §2

A short description of assay [9]: A CellTox Green Cytotoxicity Assay to monitor cytotoxicity in HepG2 cells - 0 hour (AID 1224882). Note: nearly all actives have a fitted effect of over 35% in size. A digest of the protocol:
as §3

Assay [10] is described as follows: A CellTox Green Cytotoxicity Assay to monitor cytotoxicity in HepG2 cells - 32 hour (AID 1224883). Note: nearly all actives have a fitted effect of over 50% in size. The method, boiled down: as §3
A short description of assay [11]: A CellTox Green Cytotoxicity Assay to monitor cytotoxicity in HEK293 cells - 8 hour (AID 1224884). Note: nearly all actives have a fitted effect of over 35% in size. A digest of the protocol:
as §2

Assay [12] in a line: qHTS RealTime-Glo MT Cell Viability Assay in HepG2 cells - 16 hour (AID 1224885). Note: nearly all actives have a fitted effect of over 50% in size. The method, boiled down:
as §4

A short description of assay [13]: qHTS RealTime-Glo MT Cell Viability Assay in HEK293 cells - 24 hour (AID 1224886). Note: top concentration of the series differs between compounds; nearly all actives have a fitted effect of over 50% in size. A digest of the protocol: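 Quantitative high-throughput screen of the Tox21 10K library in HEK293: cells and RealTime-Glo reagents plated together, compound added at 5 h, luminescence monitored through 40 h at 37 C.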
The nature of assay [14]: qHTS RealTime-Glo MT Cell Viability Assay in HEK293 cells - 8 hour (AID 1224887). The method, boiled down:
as §1

Assay [15] is described as follows: A CellTox Green Cytotoxicity Assay to monitor cytotoxicity in HEK293 cells - 16 hour (AID 1224888). Note: nearly all actives have a fitted effect of over 35% in size. The method, boiled down:
as §2

Assay [16] in a line: qHTS RealTime-Glo MT Cell Viability Assay in HepG2 cells - 0 hour (AID 1224889). Note: nearly all actives have a fitted effect of over 50% in size. A digest of the protocol: as §4
The nature of assay [17]: A CellTox Green Cytotoxicity Assay to monitor cytotoxicity in HepG2 cells - 8 hour (AID 1224890). Note: nearly all actives have a fitted effect of over 45% in size. The method, boiled down:
as §3

Assay [18] is described as follows: qHTS assay to identify small molecule antagonists of the estrogen receptor alpha (ER-alpha) signaling pathway using the BG1 cell line in the presence of 0.1 nM 17-beta-estradiol - cell viability counter screen (AID 1259241). Note: nearly all actives have a fitted effect of over 40% in size. A digest of the protocol:
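VM7Luc4E2 cells (endogenous full-length ER-alpha, 4xERE-luciferase), cultured 5 days in charcoal-stripped serum, exposed to compounds with 0.1 nM 17beta-estradiol (final) for 22 hr at 37C. Viability read in same wells as live-cell protease fluorescence after 30 min.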

Assay [19] can be described thus: qHTS assay to identify small molecule antagonists of the androgen receptor (AR) signaling pathway using the MDA cell line in the presence of 0.5 nM R1881 - cell viability counter screen (AID 1259242). Note: nearly all actives have a fitted effect of over 45% in size. The method, boiled down:
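MDA-kb2 cells (human breast carcinoma, stably carrying MMTV-luciferase reporter) were exposed to compounds with 0.5 nM R1881 (final) for 16 hr at 37C, 0% CO2; viability then read as live-cell protease fluorescence (CellTiter-Fluor, 30 min) in the same wells.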

Assay [20] concerns the target Androgen receptor (Homo sapiens) (UniProt P10275). In words: qHTS assay to identify small molecule antagonists of the androgen receptor (AR) signaling pathway using the MDA cell line in the presence of 0.5 nM R1881 (AID 1259243). Note: nearly all actives have a fitted effect of over 50% in size. A digest of the protocol: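 MDA-kb2 human breast carcinoma cells carrying an MMTV-luciferase reporter (AR- and GR-responsive) were plated, rested 5 hr at 37C, dosed with compounds, then stimulated with 0.5 nM R1881 (final) for 16 hr; luminescence was read after ONE-Glo.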
% is set by controls: 0 for no effect and ±100 for the full control effect.

Chain of Androgen receptor (Homo sapiens) (P10275 whole entry, looked up): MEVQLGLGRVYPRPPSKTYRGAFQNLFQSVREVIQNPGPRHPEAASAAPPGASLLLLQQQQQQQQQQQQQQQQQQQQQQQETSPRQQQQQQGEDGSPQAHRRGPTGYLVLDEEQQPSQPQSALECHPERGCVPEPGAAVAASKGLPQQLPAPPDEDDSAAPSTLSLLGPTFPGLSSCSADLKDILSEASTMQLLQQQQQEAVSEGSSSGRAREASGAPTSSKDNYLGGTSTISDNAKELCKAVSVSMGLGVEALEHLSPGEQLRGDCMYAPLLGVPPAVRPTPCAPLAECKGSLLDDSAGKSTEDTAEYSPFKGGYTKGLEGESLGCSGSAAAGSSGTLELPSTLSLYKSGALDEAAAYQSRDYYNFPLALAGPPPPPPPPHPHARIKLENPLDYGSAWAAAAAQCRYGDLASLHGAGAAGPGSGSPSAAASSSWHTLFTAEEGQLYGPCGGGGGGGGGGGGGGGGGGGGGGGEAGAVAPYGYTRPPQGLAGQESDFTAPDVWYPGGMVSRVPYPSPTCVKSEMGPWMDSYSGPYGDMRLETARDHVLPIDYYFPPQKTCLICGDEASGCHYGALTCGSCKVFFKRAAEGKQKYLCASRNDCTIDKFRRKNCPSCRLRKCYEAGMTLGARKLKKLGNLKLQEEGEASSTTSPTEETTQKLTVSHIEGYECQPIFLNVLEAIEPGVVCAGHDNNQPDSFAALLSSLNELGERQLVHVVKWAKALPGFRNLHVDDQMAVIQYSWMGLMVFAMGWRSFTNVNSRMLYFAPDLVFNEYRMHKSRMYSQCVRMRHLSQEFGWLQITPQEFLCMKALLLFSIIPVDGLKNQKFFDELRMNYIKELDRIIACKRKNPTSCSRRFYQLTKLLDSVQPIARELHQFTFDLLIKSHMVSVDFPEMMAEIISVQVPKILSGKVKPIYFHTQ

On to `Nc1ccc(Br)cc1`, for which the max response in [1] was -1.58% (inactive) and -21.4% (inactive). Further, the Potency entry in assay [2], in assay [3], in assay [5], in assay [6], in [8] and in assay [9] was “inactive” each time. In addition, the Potency entry in assay [10], in assay [11], in assay [13], in [15], in [17] and in assay [18] was “inactive” each time. Further, the result in assay [4], in assay [7], in [12], in [14] and in [16] was inactive.

With `Cc1cc(Cl)ccc1O`, the max response in assay [1] was 4.2% (inactive) and 2.39% (inactive). Also, the Potency result in assay [2], in assay [3], in assay [5], in assay [6], in [8] and in [9] was “inactive” each time. The Potency entry in assay [10], in [11], in [13], in assay [15], in assay [17] and in [18] was “inactive” each time. Moreover, the call in [4], in assay [7], in assay [12], in [14] and in assay [16] was inactive.

For the molecule `CN1C(=O)CN=C(c2ccccc2)c2cc(Cl)ccc21`, in assay [1], the max response is -22% (inactive). Besides, the Potency entry in assay [2], in assay [3], in assay [5], in assay [6], in assay [8] and in [9] was “inactive” in each case. The Potency entry in assay [10], in assay [11], in [13], in assay [15], in [17] and in [18] was “inactive” each time. The call in assay [4], in assay [7], in assay [12], in assay [14], in [16] and in [19] was inactive.

As to `O=c1n(Cl)c(=O)n(Cl)c(=O)n1Cl`, in assay [1], the max response is 1.37% (inactive) and 3.54% (inactive). Further, the Potency result in assay [2], in assay [3], in [5], in assay [6], in assay [8] and in [9] was “inactive” in each case. Further, the Potency entry in [10], in assay [11], in assay [13], in assay [15], in [17] and in [18] was “inactive” in each case. Besides, the molecule was called inactive in assay [4], in assay [7], in [12], in assay [14] and in assay [16].

Consider `COC(=O)NS(=O)(=O)c1ccc(N)cc1`, for which, in assay [1], the max response is 15.7% (inactive) and 20.4% (inactive). The Potency result in [2], in [3], in assay [5], in assay [6], in assay [8] and in assay [9] was “inactive” throughout. The Potency result in assay [10], in [11], in assay [13], in [15], in assay [17] and in assay [18] was “inactive” each time. In addition, the molecule was called inactive in assay [4], in [7], in assay [12], in assay [14], in assay [16] and in assay [19].

With `CC(C)C#N`, the max response in [1] was 8.8% (inactive) and 1.31% (inactive). The Potency entry in assay [2], in assay [3], in assay [5], in [6], in assay [8] and in assay [9] was “inactive” throughout. Also, the Potency result in assay [10], in assay [11], in assay [13], in assay [15], in assay [17] and in [18] was “inactive” each time. For the same molecule, the outcome in assay [4], in assay [7], in [12], in assay [14] and in assay [16] was inactive.

As for `c1ccc(-c2ccccc2)cc1`, the max response in assay [1] was -0.911% (inactive) and -11.7% (inactive). For the same molecule, the Potency entry in assay [2], in [3], in assay [5], in [8], in assay [9] and in assay [10] was “inactive” throughout. The Potency result in assay [11], in [13], in assay [15], in assay [17], in assay [18] and in [20] was “inactive” throughout. The result in assay [4], in assay [7], in [12], in assay [14], in assay [16] and in assay [19] was inactive. In assay [6], the Potency is 49.4 µM (active) and inactive.

As to `Clc1ccc(Cl)cc1`, the max response in [1] was 6.61% (inactive) and 0.839% (inactive). Also, the Potency entry in assay [2], in [3], in assay [5], in assay [6], in assay [8] and in assay [9] was “inactive” each time. For the same molecule, the Potency entry in [10], in assay [11], in [13], in assay [15], in assay [17] and in assay [18] was “inactive” in each case. Further, the molecule was classed as inactive in assay [4], in [7], in assay [12], in assay [14] and in assay [16].

With `CCOP(=S)(OCC)Oc1cnc2ccccc2n1`, in assay [1], the max response was 0.949% (inactive). Further, the Potency entry in [2], in assay [5], in assay [6], in assay [8], in assay [9] and in assay [10] was “inactive” throughout. Further, the Potency result in [11], in assay [13], in [15], in [17] and in assay [18] was “inactive” each time. In addition, the result in [4], in assay [7], in assay [12], in assay [14], in [16] and in assay [19] was inactive.

Consider `CCCCCOC(=O)c1ccccc1C(=O)OCCCCC`, for which the max response in [1] was -11.1% (inactive) and -2.4% (inactive). The Potency entry in assay [2], in assay [5], in assay [6], in [8], in [9] and in assay [10] was “inactive” throughout. Moreover, the Potency result in assay [11], in assay [13], in assay [15], in assay [17] and in assay [18] was “inactive” throughout. The call in [4], in [7], in assay [12], in [14], in [16] and in [19] was inactive.

In the case of `CCCCN(CCCC)SN(C)C(=O)Oc1cccc2c1OC(C)(C)C2`, in assay [1], the max response is -26.5% (inactive). In addition, the Potency result in assay [2], in [3], in assay [5], in assay [6], in assay [8] and in assay [9] was “inactive” each time. The Potency entry in assay [10], in assay [11], in assay [15], in assay [17] and in [18] was “inactive” throughout. Also, the molecule was called inactive in [4], in assay [7], in assay [12], in assay [16] and in assay [19].

With `OC(O)C(Cl)(Cl)Cl`, the max response in assay [1] is -9.37% (inactive) and 5.84% (inactive). In addition, the Potency result in assay [2], in [5], in [6], in [8], in assay [9] and in assay [10] was “inactive” in each case. In addition, the Potency entry in [11], in [13], in assay [15], in [17] and in assay [18] was “inactive” in each case. The molecule was classed as inactive in assay [4], in assay [7], in assay [12], in assay [14] and in assay [16].

Regarding `CCN(CC)c1ccccc1`, in assay [1], the max response is 8.36% (inactive) and 18.4% (inactive). The Potency entry in assay [2], in assay [3], in [5], in assay [6], in assay [8] and in [10] was “inactive” throughout. In addition, the Potency entry in assay [11], in assay [13], in assay [15], in assay [17], in [18] and in assay [20] was “inactive” each time. The outcome in assay [4], in [7], in [12], in assay [14] and in assay [16] was inactive.

For `C1CC2OC2CC1C1CO1` (stereo not drawn), the max response in [1] was 9.84% (inactive). The Potency entry in assay [2], in assay [3], in [5], in assay [6], in assay [8] and in assay [10] was “inactive” each time. The Potency entry in [11], in assay [13], in [15], in assay [17] and in assay [18] was “inactive” in each case. The result in assay [4], in [7], in [12], in assay [14] and in assay [16] was inactive.

The record behind these values is PubChem BioAssay (Tox21).
